Experimental data as given in PubChem BioAssay (NCI).
About 79,000 compounds went through this panel and 15% of them were active in at least one assay; those are over-represented in the sample as a whole. Rule as the data show it: active = growth inhibition above about 70%; inactive = the rest.

What was measured:
[1] = NCI Yeast Anticancer Drug Screen. Data for the rad50 strain (AID 155);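 also: 0% = growth of vehicle-only cultures of the same strain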; conditions: S. cerevisiae rad50 strain growth inhibition; at 50.0 µM; hits give high values
In short: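 A DNA repair-deficient yeast mutant serves as the test organism; compound-induced growth inhibition is calculated against vehicle-treated cells.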

[2] = NCI Yeast Anticancer Drug Screen. Data for the mec2-1 strain (AID 157); conditions: S. cerevisiae mec2-1 strain, at 50.0 µM, hits give high values
In short: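 Each compound was tested on mec2-1 yeast, a strain altered in DNA damage repair or cell cycle control. Growth inhibition is reported relative to vehicle.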

[3] = NCI Yeast Anticancer Drug Screen. Data for the sgs1 mgt1 strain (AID 161);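 also: 0% = growth of cultures given vehicle only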; conditions: S. cerevisiae sgs1 mgt1 strain, at 50.0 µM, hits give high values
In short: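 Inhibition of yeast growth, normalised to vehicle-treated controls, is reported for a strain bearing genetic alterations in DNA damage repair.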

[4] = NCI Yeast Anticancer Drug Screen. Data for the cln2 rad14 strain (AID 165);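 also: 0% = growth equal to vehicle treated cultures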; conditions: S. cerevisiae cln2 rad14 strain, at 50.0 µM, hits give high values
In short: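 Test compounds were added to cln2 rad14 yeast cultures; inhibition of growth was then determined by comparison with vehicle treatment.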

[5] = NCI Yeast Anticancer Drug Screen. Data for the bub3 strain (AID 167); conditions: S. cerevisiae bub3 mutant strain, at 50.0 µM, hits give high values
In short: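 Inhibition values come from growth of compound-treated mutant yeast normalised to vehicle-treated controls.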

[6] = NCI Yeast Anticancer Drug Screen. Data for the mlh1 rad18 strain (AID 175); conditions: S. cerevisiae mlh1 rad18 strain growth inhibition; at 50.0 µM; hits give high values
In short: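 Inhibition values reflect reduced growth of mutant yeast versus vehicle-treated controls following compound exposure; the mutations affect DNA damage repair.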

Measured: growth inhibition

CCOc1ccc(NS(=O)(=O)c2ccc(F)cc2)cc1
inactive: [1] -27.4% | [2] -21.3% | [3] -26.9% | [4] -6.2% | [5] -24.1% | [6] 3.05%

CNC1C(O)C(OC2C(N)CC(N)C(OC3OC(CN)=CCC3N)C2O)OCC1(C)O (configuration not stated)
inactive: [1] -17.3% | [2] -43.3% | [3] -34.1% | [4] -15.6% | [5] -25.8% | [6] -5.15%

CCCN(CCCCC(NC(C)=O)C(=O)NCc1ccccc1)C(=O)NC (configuration not stated)
inactive: [1] -26.9% | [2] -27.8% | [3] -13.1% | [4] 17.9% | [5] -18.9% | [6] -14.5%

N#Cc1ccc(OCCSCCCCCCCCCCSCCOc2ccc(C#N)cc2)cc1
inactive: [1] -16.8% | [2] -20.9% | [3] -19.8% | [4] -6.05% | [5] -1% | [6] -15.8%

CCC(CC)C(=O)OCCCC1CCCO1 (configuration not stated)
inactive: [1] 12.9% | [2] 2.9% | [3] 7.9% | [4] -3.25% | [5] -3.95% | [6] 0.6%

COC(=O)c1ccccc1C1CN=NC12Cc1c(C)ccc(C)c1C2=O (configuration not stated)
inactive: [1] 9.5% | [2] 7% | [3] 16.9% | [4] 14.2% | [5] 3.55% | [6] 29.9%

O=C(Nc1ccc(S(=O)(=O)N2CCCCC2)cc1)OC1CCCCCC1
inactive: [1] 10.1% | [2] 1.1% | [3] -8.5% | [4] 14.5% | [5] -4.05% | [6] 10.6%

CCOC(=O)c1c(C)nc(C)nc1N
inactive: [1] 0.2% | [2] -2.5% | [3] -9.85% | [4] -41.5% | [5] -22.1% | [6] 2%

Cn1c(Nc2ccccc2)c([N+](=O)[O-])c(=O)n(C)c1=O
inactive: [1] -11.8% | [2] -7.35% | [3] -5% | [4] -18.2% | [5] -2.15% | [6] -27.6%

NC(=O)C(=O)n1ncc(Cl)c(Cl)c1=O
inactive: [1] 2.65% | [2] -3% | [3] 1.05% | [4] 6.55% | [5] 8.25% | [6] -4.1%

O=C(Nc1ccc(Br)cc1)c1cc(Cl)cc(Cl)c1Br
inactive: [1] -23.4% | [2] 17.9% | [3] -16.8% | [4] -11.6% | [5] 2.85% | [6] 27.7%

Cc1ccc(NC(=O)Oc2cc(C)c(Cl)cc2C(C)C)cc1
inactive: [1] -3.9% | [2] 54.2% | [3] 43% | [4] -28.2% | [5] 51.4% | [6] 65%

CCOC(=O)NC(C(F)(F)F)(C(F)(F)F)P(=O)(OC(C)C)OC(C)C
inactive: [1] -23% | [2] -11.6% | [3] -12.4% | [4] 31.1% | [5] 3.65% | [6] 1.65%

CC(C)(C)OC(=O)N/N=C\c1ccnc2ccccc12
inactive: [1] -8.1% | [2] -8.75% | [3] 3.2% | [4] -15.7% | [5] -6.5% | [6] -1.95%

CC(=O)Oc1ccc2c(c1)oc1c3ccc(OC(C)=O)cc3n(C)c(=O)c21
inactive: [1] -20.1% | [2] -44.8% | [3] -16% | [4] -4.3% | [5] -7.95% | [6] -23.4%

Cn1c2ccccc2c2[nH]c3ccccc3c(=O)c21
inactive: [1] 54.5% | [2] 16.4% | [3] -15.1% | [4] -8.95% | [5] -11.4% | [6] 28.6%

CC(=O)OCC1OC(Oc2cccc(C=C(C(C)=O)C(C)=O)c2)C(OC(C)=O)C(OC(C)=O)C1OC(C)=O (configuration not stated)
inactive: [1] 9.25% | [2] 3.25% | [3] 6.65% | [4] 5.3% | [5] 0.65% | [6] 30.7%

CCCCOc1ccc(C(=O)C(C(c2ccccc2)N2CCOCC2)N2CCOCC2)cc1 (configuration not stated)
inactive: [1] -7.8% | [2] -4.85% | [3] -9.4% | [4] -6.8% | [5] -12.2% | [6] 9.2%

O=C(Nc1ccc2c(c1)C(O)c1ccccc1-2)C(F)(F)F (configuration not stated)
inactive: [1] 11.4% | [2] -4.3% | [3] 18.9% | [4] 8.35% | [5] 6.85% | [6] 16.1%

CC(C)=NNC(=O)COCC(=O)NN=C(C)C
inactive: [1] 0.25% | [2] -4.45% | [3] -1.35% | [4] -84.5% | [5] -22.9% | [6] 1.35%

CCCCCCc1cn([C@H]2C[C@H](O)[C@@H](CO)O2)c(=O)[nH]c1=O
inactive: [1] -5.6% | [2] -5.4% | [3] 7.2% | [4] -12.8% | [5] 3% | [6] 9.15%

CC(=O)OCC1OC(n2nc(C#N)c(C#N)n2)C(OC(C)=O)C1OC(C)=O (configuration not stated)
inactive: [1] 37.9% | [2] -3% | [3] 3.15% | [4] 8.05% | [5] -5.85% | [6] 1.15%

O=C1O/C(=C(\Br)c2ccccc2)c2ccccc21
inactive: [1] 52.9% | [2] -1.4% | [3] 55.2% | [4] 4.2% | [5] 29.1% | [6] 31.6%

COc1ccc(C(=O)C(C)(CCC#N)CCC#N)cc1
inactive: [1] -10.3% | [2] -6.3% | [3] 3.25% | [4] -44.6% | [5] 14.3% | [6] 2.3%

O=C(O)Cn1c(=O)ccc2ccccc21
inactive: [1] 4.4% | [2] -3.25% | [3] -8.55% | [4] -37.7% | [5] -7.7% | [6] 4.9%

O=c1[nH]c(-c2ccncc2)nnc1-c1ccc(Cl)cc1
inactive: [1] -4.4% | [2] -8.1% | [3] -11.5% | [4] -26.9% | [5] 2.15% | [6] -14.1%

CCCCCNC(=O)Nc1cccc(Cl)c1C
inactive: [1] -1.4% | [2] 6.75% | [3] 3.55% | [4] 11.4% | [5] 16.6% | [6] -20.6%

C[N+]12CCCCC1CC2 (configuration not stated)
inactive: [1] 29.4% | [2] -5.25% | [3] -7.35% | [4] -39.5% | [5] -40.3% | [6] 9.85%

NC(N)=Nc1ccc(CC(N)C(=O)NCC(=O)C(CC(=O)O)c2ncc(NC(=O)C(F)(F)F)o2)cc1 (configuration not stated)
inactive: [1] -17.4% | [2] -1.75% | [3] -5.15% | [4] -4% | [5] -19.6% | [6] 7.35%

Fc1ccc(-c2ccc(F)cc2)cc1
inactive: [1] -18.6% | [2] -15.4% | [3] -12.1% | [4] -44.9% | [5] -6.8% | [6] -23.1%

COc1ccc(COC(=O)NC2CCCCC2)cc1OC
inactive: [1] 2.5% | [2] 19.9% | [3] 25.1% | [4] -9.95% | [5] 37% | [6] 45.9%

COc1ccc(C(O)C(NCCO)c2ccccc2)cc1 (configuration not stated)
inactive: [1] -1.3% | [2] -19.5% | [3] 4.8% | [4] 7.15% | [5] -3.85% | [6] 7.85%

CC(=O)NC(CCCCN)C(=O)NCc1ccccc1 (configuration not stated)
inactive: [1] -1.95% | [2] -12% | [3] -12.1% | [4] 11.1% | [5] -19% | [6] -20.4%

Cc1ccc(NC(=O)/C=C/c2ccccc2)cc1
inactive: [1] -2.85% | [2] -8.1% | [3] -3.15% | [4] -3.95% | [5] 10.2% | [6] 10.9%

COc1ccc(OC)c(N2C(=O)C(=O)C(C(C)=O)C2=O)c1 (configuration not stated)
inactive: [1] 27.7% | [2] -1.95% | [3] 7.15% | [4] 25.1% | [5] 7.65% | [6] 16.5%

COc1ccc(/C=C\c2cc(OC)c(OC)c(OC)c2)cc1OC
inactive: [1] 5.2% | [2] 9.05% | [3] -17.7% | [4] 3.05% | [5] -13.1% | [6] 12%

CCOC(=O)CC(CSCP(=O)(OCC)OCC)C(=O)OCC (configuration not stated)
inactive: [1] 5.15% | [2] -1.35% | [3] 13.2% | [4] 3.4% | [5] 9.55% | [6] 16.2%

CC(C)(C)c1cc(CCC(=O)Nc2ccc(Cl)cc2)[nH]c(=S)n1
inactive: [1] 1.85% | [2] -16.1% | [3] 0.4% | [4] -8.85% | [5] -5.85% | [6] -14.8%

COc1ccc(CC[n+]2cccc(/C(=N/O)c3ccccc3)c2)cc1OC
inactive: [1] 46.9% | [2] -8.3% | [3] 25.2% | [4] 2.7% | [5] 8.25% | [6] 6.35%

O=[N+]([O-])c1cc(Cl)c(Cl)c(Cl)c1Cl
inactive: [1] 17.1% | [2] 3.4% | [3] -1% | [4] 14.8% | [5] 7.3% | [6] 31.4%

O=C(O)c1ccccc1CC(C(=O)O)C(=O)O
inactive: [1] 14.8% | [2] 4.05% | [3] 3% | [4] 7.95% | [5] -0.6% | [6] 6.15%

O=C(O)CCc1ccc2ccccc2n1
inactive: [1] 6.3% | [2] -6.6% | [3] -19.8% | [4] -0.05% | [5] -20.6% | [6] -20.2%
